{"source": "PubChem BioAssay AID2113", "about": "(National Center for Advancing Translational Sciences (NCATS), 2009)", "note": "Inconclusive results are not listed. Values without a mark were called inactive. Activity calls are given as the source filed them. Calls come from the whole dose curve; as a rule, active = well fitted curve in either direction with a large enough effect; inconclusive = small, poorly fitted or top-dose-only effect; inactive = no such curve, though single readings can be large or run the other way."}
{"target": "Lysosomal alpha-glucosidase (Homo sapiens) (UniProt P10253)", "assay": "Confirmation of Inhibitors and Activators of Human alpha-Glucosidase From Spleen Homogenate; note: 0% is about no effect", "conditions": "alpha-glucosidase enzyme activity; series mostly up to 60.5 µM; activity change, both directions: at the top concentration", "text": "NIH Chemical Genomics Center [NCGC]\nNIH Molecular Libraries Probe Production centers Network [MLPCN]\nAssay Submitter (PI): Wei Zheng\nAlpha-glucosidase is responsible for hydrolysis of terminal, non-reducing 1,4-linked alpha-D-glucose residues with release of alpha-D-glucose. It is a lysosomal hydrolase that is required for the degradation of a small percentage (1-3%) of cellular glycogen in human. Deficiency of this enzyme results in glycogen-storage disease type II (GSDII), also referred to as Pompe disease, an autosomal recessive disorder. Structurally normal glycogen is accumulated in lysosomes and cytoplasm in affected patients, primarily in muscle tissues. Excessive glycogen storage within lysosomes may interrupt normal functioning of other organelles and leads to cellular injury. In turn, this leads to enlargement and dysfunction of the entire organ involved (eg, cardiomyopathy and muscle weakness).\nIt has reported that the improper folding and trafficking of alpha-glucosidase resultinged from the genetic mutations may account for a significant number of Pomrope patients. […] We optimized this alpha-glucosidase assay in 1536-well plate format for identifying the novel small molecule inhibitors with the structures other than the sugar analogs in order to develop the new pharmacological chaperones. In particular, this assay is directed towards discovering compounds active in a more natural setting, tissue homogenate, that may have been missed by screens of the purified enzyme under more stringent conditions. This assay attempted to confirm hits from the primary screening.\nNCGC Assay Protocol Summary:\nThis is a fluorogenic enzyme assay with 4-methylumbelliferyl-alpha-D-glucopyranoside as the substrate and human spleen homogenate containing alpha-glucosidase as the enzyme preparation. Upon hydrolysis of this fluorogenic substrate, the resulting product, 4-methylumbelliferone (which excites at 365 nm and emits at 440 nm) can be detected by a fluorescence plate reader. Data were normalized to the controls for basal activity (without enzyme) and 100% activity (with enzyme). The AC50 values were determined from concentration-response data modeled with the standard Hill equation.\nAssay buffer: 50 mM citric acid (titrated with potassium phosphate to pH 5.0), 0.01% Tween-20 (pH 5.0 is an optimal condition for this enzyme assay)\n1536-well assay protocol for the alpha-glucosidase from human spleen homogenate:\n(1) Add 2 ul/well spleen homogenate (1 ug)\n(2) Add 23 nL compounds in DMSO solution. The final titration was 0.5 nM to 58 uM.\n(3) Add 2 ul of substrate (1 mM final)\n(4) Incubate at 37 C for 40 min\n(5) Add 2 ul stop solution (1M NaOH and 1M Glycine mixture, pH 10)\n(6) Detect the assay plate in a ViewLux plate reader (PerkinElmer) with Ex=365 nm and Em=440nm.\nKeywords: Alpha-glucosidase, Pompe Disease, pharmacological chaperone, chaperone therapy, high throughput screening, alpha-glucosidase inhibitor, MLSMR, MLSCN, NIH Roadmap, qHTS and NCGC"}
{"smiles": "CCCCC/C=C\\C/C=C\\C/C=C\\C/C=C\\CCCC(=O)NCCCC(=O)O", "activity change, both directions": "-9.01%"}
{"smiles": "O[C@@H]1[C@H](O)[C@H]2[C@@H](O)CCN2C[C@@H]1O", "activity change, both directions": "-100% [at 286 µM]"}
{"smiles": "Cc1cc(C(=O)CS(=O)(=O)c2ccc(F)cc2)cc(C)c1OC(=O)N(C)C", "activity change, both directions": "1.6% [at 31.5 µM]"}
{"smiles": "COc1ccc(Cc2nccc3cc(OC)c(OC)cc23)cc1OC", "activity change, both directions": "-1.95%"}
{"smiles": "CC(=O)[O][Hg][c]1ccccc1", "activity change, both directions": "5.66% [at 286 µM]"}
{"smiles": "O=C(O)c1ccccc1-c1c2cc(Br)c(=O)cc-2oc2[c]([Hg])c(O)c(Br)cc12", "activity change, both directions": "-2.07% [at 286 µM]"}
{"smiles": "OC[C@@H]1[C@@H](O)[C@H](O)[C@H]2[C@@H](O)CCN21", "activity change, both directions": "-42.7%"}
{"smiles": "Cc1cc(/C=C2/C(=O)NC(=O)N(Cc3ccco3)C2=O)c(C)n1-c1ccc(C(=O)O)cc1", "activity change, both directions": "-16.4%"}
{"smiles": "CCOc1ccc2cc(C#N)c(=O)oc2c1", "activity change, both directions": "2.73%"}
{"smiles": "CC(=O)Nc1ccc(OC(=O)c2ccccc2N)cc1", "activity change, both directions": "6.2% [at 31.5 µM]"}
{"smiles": "C/C(O)=C(/C#N)C(=O)Nc1cc(Br)ccc1Br", "activity change, both directions": "-58.7%"}
{"smiles": "O[C@H]1[C@H](O)[C@@H](O)CN2CC[C@H](O)[C@H]12", "outcome": "inactive"}
{"smiles": "CC(C)(C)c1cc(C=C(C#N)C#N)cc(C(C)(C)C)c1O", "activity change, both directions": "2.31%"}
{"smiles": "C/C=C(/C)C(=O)O[C@H]1C(C)=C2C([C@@H]1OC(=O)CCCCCCC)[C@@](C)(OC(C)=O)C[C@@H](OC(=O)CCC)[C@@]1(O)[C@H]2OC(=O)[C@@]1(C)O", "note": "(stereo not given in full)", "activity change, both directions": "-6.96%"}
{"smiles": "Cc1cc(/C=C2\\C(=O)NC(=O)N(c3ccc(F)cc3)C2=O)c(C)n1-c1ccc(C(=O)O)cc1", "activity change, both directions": "-12.7%"}
